Source: PubChem BioAssay
mHTT-CaM PPI inh – mutant huntingtin-calmodulin interaction inhibitors – biochemical, AlphaScreen, primary screen; AlphaScreen His-mHTT/GST-CaM binding, luminescence; 190,000 tested, 3.6% active; inhibition, % at 15 µM;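 also: 0% = both proteins with DMSO and 100% = one protein alone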
Pf apPOL block – Pf-apPOL inhibitors, biochemical, fluorescence | Plasmodium falciparum apicoplast DNA polymerase (apPOL) | Recombinant Pf-apPOL, molecular beacon fluorescence, 1.5 h | inhibition, % at 10 µM | 210,000 tested, 0.25% active
* = called active by the depositor; / = no result shown. Sampled rows, rich in hits. Any-hit rate of the full collection: about 3.6%. Rule as the data show it: active = inhibition above about 50%; inactive = the rest.

SMILES | mHTT-CaM PPI inh | Pf apPOL block
O=C(CN1C(=O)CC(c2ccccc2)=Nc2cccnc21)Nc1ccc(Cl)cc1 | -8 | 2
CC1=CC(=NC(C)=NS(=O)(=O)c2ccc(C)cc2)C=C(C)C1=O | 31 | -6
COc1ccccc1NC(=O)c1c(NC(=O)c2ccccc2Cl)sc2c1CCC2 | -4 | 2
CCC1=NN(C(=O)c2cccc(Br)c2)C(O)(C(F)(F)F)C1 (stereo not drawn) | 4 | 1
CC1C(=O)N(Cc2cn(Cc3ccco3)nn2)CCS(=O)(=O)N1Cc1ccc(-c2cccc(N(C)C)c2)cc1 (stereo not drawn) | 64* | -2
Cc1ccc(NC(=O)c2cc3c(CO)cnc(C)c3oc2=O)cc1 | -6 | -5
COc1ccccc1-c1nnc(NC(=O)c2ccc3c(c2)CCCC3)o1 | -2 | -6
COc1ccc(OC)c(NC(=O)C2CCc3sc(C(=O)N4CCCC4)cc3C2)c1 (stereo not drawn) | 27 | 1
Cc1cc(C)nc(N=C(N)Nc2cccc(F)c2)n1 | -3 | -7
CCC(CO)NC(=O)C(=O)Nc1cccnc1 (stereo not drawn) | -9 | -2
CCN1CCn2cc(C(=O)NCc3cc(C)ccc3C)nc2C1 | 5 | -7
O=C(CCC1CCCC1)N1CCCN(c2nnc3ccc(C(F)(F)F)cn23)CC1 | 11 | -4
O=C1C(=O)N(Cc2cccc(C(F)(F)F)c2)c2ccccc21 | 48 | -5
Cc1cc(N2CCN(C)CC2)nc2ccc(NC(=O)/C=C/c3cccnc3)cc12 | 5 | -6
CN1CCN(C(=O)CCCOc2ccccc2)CC1 | 3 | -17
COc1ccc(CNC(=O)N2CCC(Nc3cccnc3)C2)cc1 (stereo not drawn) | 6 | 0
CCn1cnc2ccc(-c3noc(CCc4c[nH]c5ccccc45)n3)cc21 | 100* | -3
COc1cccc(N2C=C(C#N)S(=O)(=O)c3c(F)cccc32)c1 | -1 | -1
COC(=O)Oc1ccc2c(=O)c(Oc3ccc(C)cc3)coc2c1 | 80* | 16
CS(=O)(=O)Nc1ccc(C(N)=NO)cc1 | / | -9
Cc1noc(COC2CCN(C(=O)Cc3cccnc3)CC2)n1 | -1 | -2
O=[N+]([O-])c1ccc(Sc2ccsc2)c([N+](=O)[O-])c1 | 69* | /
Cc1ccc(C(=O)N2CCc3nc(-c4ccccc4)ncc3C2)cc1 | -10 | 3
COC(=O)c1cc(Nc2ccc(F)c(F)c2)c2ccccc2n1 | -10 | 0
COc1ccc(Br)cc1[C@H]1[C@@H]2C=CCC[C@@]2(C)C(=O)N1Cc1ccccc1 | 90* | 13
SMILES | mHTT-CaM PPI inh | Pf apPOL block
Cc1ccc(F)cc1N1C(=O)CSC1c1cccc(F)c1 (stereo not drawn) | -7 | 0
COc1cccc(NC(=O)CCN2CCc3ccccc3C2)c1 | -7 | -8
O=C(C1CN(S(=O)(=O)C2CC2)CC12CCCCC2)N1CCN(c2ccccn2)CC1 (stereo not drawn) | 2 | -3
CCOc1ccc2nc(C(=O)NC(C)(C)C)cn2n1 | -2 | -1
CC(=O)Nc1ccc(NC(=O)c2ccc(Cl)cc2)cc1 | 14 | -4
COc1cc(CNc2ccc3[nH]ncc3c2)c([N+](=O)[O-])cc1OC | 58* | 7
CCCCC(=O)Nc1c2c(nn1-c1ccccc1C)CS(=O)(=O)C2 | 3 | 72*
CC(=O)N(C1=C(N2CCCC2)C(=O)c2ccccc2C1=O)c1cccc(Cl)c1 | 100* | 1
CCc1nc(N2CCCC2=O)sc1C(=O)N1CCN(c2cccc(C)c2C)CC1 | 64* | -1
CN1CCC2(CC1)N=C(c1ccc(Br)cc1)CC(c1cc(Cl)ccc1O)N2 (stereo not drawn) | 100* | -9
CNC(=O)Cc1csc(NC(=O)c2ccc(NC(=O)c3cn(C)nc3OC)cc2)n1 | -9 | -4
Cc1ccc(C(=O)O)cc1N=Cc1cc([N+](=O)[O-])cc([N+](=O)[O-])c1O | -3 | -4
CC(C)c1nnc(C2CCN(C(=O)c3cnc4ccccc4n3)CC2)o1 | 100* | -7
O=C(O)Cc1c[nH]c2ccccc12 | 10 | -1
Cc1nn(Cc2ccc(Cl)cc2)c(C)c1NC(=O)c1noc2c1CCCCC2 | 67* | 2
O=c1[nH]c2ccc(Cl)cc2c(-c2ccccc2)c1N1CCN(Cc2ccc3c(c2)OCO3)CC1 | 100* | -2
CCOc1ccc(Nc2nc(-c3ccc(C)c(C)c3)cs2)cc1 | 25 | -9
COCCn1cc2c3c(cccc31)CN(C(=O)CCCc1ccccc1)CC2 | 91* | -4
COc1cccc(C2Oc3c(OC)cccc3C3CC(c4cccs4)=NN32)c1 (stereo not drawn) | 42 | -17
COc1ccc(NC(C)=O)cc1NS(=O)(=O)C1CC1 | -9 | -3
COc1ccc(C(C[N+](=O)[O-])c2c(C)[nH]c3ccccc23)c(OC)c1 (stereo not drawn) | 63* | 2
CC(=O)c1ccc(NC(=O)c2cc(Br)c(C)c(C)c2C)cc1 | -4 | -2
Cc1ccc2[nH]c3c(c2c1)CCC3O (stereo not drawn) | 78* | -4
Cc1ccc(S(=O)(=O)N2CCC(c3nc(C(=O)N4CCCC4)c(C)o3)CC2)c(C)c1 | 23 | -5
CCC1=NN(C(=O)c2ccccc2O)C(O)(c2ccc(Br)cc2)C1 (stereo not drawn) | 91* | -2
SMILES | mHTT-CaM PPI inh | Pf apPOL block
Cc1ccc2[nH]c3c(cc(NCCO)c4c(=O)c5ccccc5c(=O)c43)oc2c1 | 18 | -3
Clc1ccc(C=NNc2ncnc3sccc23)cc1 | / | -7
CCCC(=O)NC(c1ccc(C(C)C)cc1)c1cc([N+](=O)[O-])c2cccnc2c1O (stereo not drawn) | 51* | -2
NC(=S)NN=Cc1cccc([N+](=O)[O-])c1 | 0 | 79*
Cc1cc(=O)[nH]c(SCC(=O)N(c2ccccc2)C(C)C)n1 | -13 | 9
CCn1c(SC)nnc1-c1nn(C)c2c1CN(C(=O)c1ccoc1)CC2 | -1 | -2
Cc1ccc(C2CC(c3ccccc3)=NN2C(=O)CN2CCOCC2)cc1 (stereo not drawn) | 36 | -6
CCCCN(C)CCCNC(=O)CN1C(=O)/C(=C/c2cccc(Cl)c2)Sc2ccccc21 | 98* | 1
Cc1nc(-c2ccc(C(=O)NC3CCCCC3)cc2)cs1 | -5 | 0
CCc1ccc(C(=O)N2CCC(c3nc(CNC(=O)C4CC4)cs3)CC2)cc1 | 12 | 0
O=C(O)/C(=C\c1ccco1)NC(=O)c1ccc(Cl)cc1Cl | -1 | -13
O=C1C(Nc2cc(F)cc(F)c2)=C(N2CCOCC2)C(=O)c2ccccc21 | 19 | -8
COc1cccc(CN2CCc3c(cc(C(=O)NCc4ccccc4OC)n3C)C2)c1 | 40 | -2
N#CC1=C(N)Oc2n[nH]c(-c3ccccn3)c2C1c1cccnc1 (stereo not drawn) | 29 | -3
